Results from PubChem BioAssay (EPA / NIEHS).
Inconclusive results are not listed. The source made the active and inactive calls. How the source made its calls, unless noted: active means hit-call score of the fitted dose curve at least 0.9, where 1 is the maximum; inconclusive means response in the unintended direction; inactive means score below 0.9.

Tests used:
[1] = ATG_TAL_CIS: Attagene CIS-FACTORIAL HepG2 Assay for human TAL Basal Promoter (AID 2282966; active means hit-call score of the fitted dose curve at least 0.9, where 1 is the maximum; inactive means score below 0.9;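 further: background control endpoint measuring basal TAL promoter reporter mRNA not a specific factor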); conditions: HepG2 Attagene cis-factorial TAL promoter reporter; actives raise or lower the signal
Summary of the method: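 After 24 hours of chemical exposure, transfected HepG2 cells yielded RNA that was converted to 6-FAM-labelled, HpaI-digested reporter fragments for capillary electrophoresis. Values derive from bidirectional fitting against DMSO controls.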

[2] = ATG_VDRE_CIS: Attagene CIS-FACTORIAL HepG2 Assay for human Vitamin D Receptor Element (VDRE) (AID 2282968; active means hit-call score of the fitted dose curve at least 0.9, where 1 is the maximum; inactive means score below 0.9); conditions: HepG2 VDRE cis-reporter transcription, actives raise or lower the signal
Summary of the method: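 Compounds were applied for 24 h to HepG2 cells transfected with promoter-regulated reporter units. Total RNA was reverse-transcribed, and reporter amplicons were fluorescently labelled and sized by capillary electrophoresis.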

[3] = biological target: Nuclear receptor subfamily 1 group I member 3 (Homo sapiens) (UniProt Q14994); assay: ATG_CAR_TRANS: Attagene TRANS-FACTORIAL HepG2 Assay for human Constitutive Androstane Receptor (CAR) (AID 2282969); conditions: HepG2 Attagene TRANS-FACTORIAL CAR reporter;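 further: activators raise reporter mRNA above DMSO so AC50 marks induction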
Chain of Nuclear receptor subfamily 1 group I member 3 (Homo sapiens) (Q14994 whole entry, looked up, the tested form may be a part): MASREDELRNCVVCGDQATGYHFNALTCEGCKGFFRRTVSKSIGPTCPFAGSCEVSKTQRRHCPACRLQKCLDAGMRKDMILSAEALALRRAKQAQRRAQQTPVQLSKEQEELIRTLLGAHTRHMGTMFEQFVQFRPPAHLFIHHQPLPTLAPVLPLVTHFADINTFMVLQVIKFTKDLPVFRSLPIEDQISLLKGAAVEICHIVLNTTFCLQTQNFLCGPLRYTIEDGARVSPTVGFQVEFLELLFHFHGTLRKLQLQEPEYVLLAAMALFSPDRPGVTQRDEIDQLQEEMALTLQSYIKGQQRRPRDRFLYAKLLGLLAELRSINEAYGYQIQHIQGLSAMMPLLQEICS
Summary of the method: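 Transiently transfected HepG2, multiplex TRANS reporters (CAR-Gal4 chimera driving GAL4-UAS reporter). 24 h dosing. Readout: reporter transcript by RT-PCR + capillary electrophoresis, fluorescence intensity; positive direction vs DMSO.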

[4] = ATG_M_19_TRANS: Attagene TRANS-FACTORIAL HepG2 Assay for M19 Transcription Factor (Internal Marker) (AID 2282974); conditions: HepG2 Attagene TRANS-FACTORIAL M19 internal marker reporter
Summary of the method: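 Fluorescence of 6-FAM-labelled reporter cDNA fragments, separated by capillary electrophoresis, served as the readout. These derived from HepG2 cells carrying transfected GAL4-UAS reporter units after 24 h dosing, with DMSO as negative control.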

[5] = biological target: Oxysterols receptor LXR-alpha (Homo sapiens) (UniProt Q13133); assay: ATG_LXRa_TRANS: Attagene TRANS-FACTORIAL HepG2 Assay for human Liver X Receptor alpha (LXRa) (AID 2282980); conditions: HepG2 Attagene TRANS reporter, LXRa transactivation
Chain of Oxysterols receptor LXR-alpha (Homo sapiens) (Q13133 whole entry, looked up, the tested form may be a part): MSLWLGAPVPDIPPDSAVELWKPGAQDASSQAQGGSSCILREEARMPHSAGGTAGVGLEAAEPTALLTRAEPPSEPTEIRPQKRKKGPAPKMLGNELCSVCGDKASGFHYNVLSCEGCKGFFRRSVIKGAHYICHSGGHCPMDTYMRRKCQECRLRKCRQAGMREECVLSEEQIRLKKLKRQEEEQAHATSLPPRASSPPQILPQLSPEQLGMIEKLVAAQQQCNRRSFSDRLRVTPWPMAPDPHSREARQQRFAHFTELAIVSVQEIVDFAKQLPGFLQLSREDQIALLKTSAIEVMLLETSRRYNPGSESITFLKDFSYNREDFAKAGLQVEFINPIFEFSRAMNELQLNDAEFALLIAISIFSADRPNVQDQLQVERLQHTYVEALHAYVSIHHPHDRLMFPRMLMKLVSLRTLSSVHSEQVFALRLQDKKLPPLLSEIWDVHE
Summary of the method: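 Transfect HepG2 with GAL4-UAS multiplex reporter constructs (TRANS format, chimeric receptor-GAL4); treat 24 h; extract RNA, reverse-transcribe, PCR-amplify, FAM-label, HpaI-digest; resolve fragments by capillary electrophoresis. Upward response vs DMSO.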

[6] = biological target: Oxysterols receptor LXR-beta (Homo sapiens) (UniProt P55055); assay: ATG_LXRb_TRANS: Attagene TRANS-FACTORIAL HepG2 Assay for human Liver X Receptor beta (LXRb) (AID 2282981); conditions: HepG2 Attagene TRANS GAL4-LXRb reporter, mRNA
Chain of Oxysterols receptor LXR-beta (Homo sapiens) (P55055 whole entry, looked up, the tested form may be a part): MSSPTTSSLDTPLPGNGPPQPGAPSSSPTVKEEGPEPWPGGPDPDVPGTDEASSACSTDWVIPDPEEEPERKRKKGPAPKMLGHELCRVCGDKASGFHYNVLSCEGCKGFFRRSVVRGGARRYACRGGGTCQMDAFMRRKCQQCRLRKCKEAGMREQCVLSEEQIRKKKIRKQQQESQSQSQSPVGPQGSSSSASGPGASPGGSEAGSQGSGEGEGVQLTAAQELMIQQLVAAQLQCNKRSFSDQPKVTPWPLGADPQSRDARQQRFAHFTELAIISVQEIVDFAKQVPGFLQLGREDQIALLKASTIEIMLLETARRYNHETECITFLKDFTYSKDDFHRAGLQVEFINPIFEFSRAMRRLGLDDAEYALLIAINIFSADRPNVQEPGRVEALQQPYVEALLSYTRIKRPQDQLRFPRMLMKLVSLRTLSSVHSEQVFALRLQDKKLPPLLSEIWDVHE
Summary of the method: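 Multiplexed reporter assay, HepG2, 24 h dosing. Fluorescence of labelled RT-PCR products after capillary electrophoresis gives transcript level; positive fitting direction relative to DMSO.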

[7] = ATG_M_32_TRANS: Attagene TRANS-FACTORIAL HepG2 Assay for M32 Transcription Factor (Internal Marker) (AID 2282984); conditions: HepG2 Attagene TRANS M32 internal marker reporter
Summary of the method: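 Internal-marker readout from a multiplexed transcription reporter panel. HepG2 cells were transfected with GAL4-UAS reporter units, treated 24 hours, and reporter transcript levels determined by fluorescence after RT-PCR and capillary separation.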

[8] = biological target: Nuclear receptor subfamily 4 group A member 2 (Homo sapiens) (UniProt P43354); assay: ATG_NURR1_TRANS: Attagene TRANS-FACTORIAL HepG2 Assay for human Nuclear Receptor Related Protein 1 (NURR1) (AID 2282985); conditions: HepG2 Attagene TRANS reporter, mRNA readout
Chain of Nuclear receptor subfamily 4 group A member 2 (Homo sapiens) (P43354 whole entry, looked up): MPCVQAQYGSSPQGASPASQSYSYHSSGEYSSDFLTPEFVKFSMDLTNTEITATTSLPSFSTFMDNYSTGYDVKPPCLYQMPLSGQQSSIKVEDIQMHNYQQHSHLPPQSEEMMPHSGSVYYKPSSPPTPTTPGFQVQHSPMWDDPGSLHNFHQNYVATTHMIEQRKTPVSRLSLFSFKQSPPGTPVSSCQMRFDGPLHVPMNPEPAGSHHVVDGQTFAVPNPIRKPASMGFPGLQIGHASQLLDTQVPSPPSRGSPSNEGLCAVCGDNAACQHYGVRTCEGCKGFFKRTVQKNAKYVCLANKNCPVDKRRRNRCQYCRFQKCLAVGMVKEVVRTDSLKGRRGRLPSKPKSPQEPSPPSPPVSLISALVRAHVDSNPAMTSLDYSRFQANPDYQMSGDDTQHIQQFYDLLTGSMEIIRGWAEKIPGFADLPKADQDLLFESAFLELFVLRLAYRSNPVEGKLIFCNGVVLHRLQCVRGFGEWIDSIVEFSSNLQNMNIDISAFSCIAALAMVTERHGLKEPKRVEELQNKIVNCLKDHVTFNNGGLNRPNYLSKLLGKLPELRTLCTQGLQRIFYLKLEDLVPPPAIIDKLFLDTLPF
Summary of the method: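 Endpoint: reporter mRNA increase relative to DMSO. HepG2 cells transfected with reporter units, treated 24 h; RNA processed by RT-PCR, labelling, HpaI digestion and capillary electrophoresis.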

[9] = biological target: Transcriptional activator Myb (Homo sapiens) (UniProt P10242); assay: ATG_Myb_CIS: Attagene CIS-FACTORIAL HepG2 Assay for human Myeloblastosis (Myb) Proto-Oncogene Transcription Factor (AID 2282986; active means hit-call score of the fitted dose curve at least 0.9, where 1 is the maximum; inactive means score below 0.9); conditions: HepG2 Attagene CIS-FACTORIAL Myb reporter transcription; actives raise or lower the signal
Summary of the method: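 Reporter transcript levels, quantified by fluorescent RT-PCR and capillary electrophoresis, serve as the read-out. Transfected HepG2 cells carrying cis-promoter reporter units are dosed for 24 hours, and curves are fitted bidirectionally against DMSO controls.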

[10] = biological target: Nuclear respiratory factor 1 (Homo sapiens) (UniProt Q16656); assay: ATG_NRF1_CIS: Attagene CIS-FACTORIAL HepG2 Assay for human Nuclear Respiratory Factor 1 (NRF1) Orphan Gene (AID 2282987; active means hit-call score of the fitted dose curve at least 0.9, where 1 is the maximum; inactive means score below 0.9); conditions: HepG2 NRF1 cis-element reporter, Attagene multiplex; actives raise or lower the signal
Chain of Nuclear respiratory factor 1 (Homo sapiens) (Q16656 whole entry, looked up): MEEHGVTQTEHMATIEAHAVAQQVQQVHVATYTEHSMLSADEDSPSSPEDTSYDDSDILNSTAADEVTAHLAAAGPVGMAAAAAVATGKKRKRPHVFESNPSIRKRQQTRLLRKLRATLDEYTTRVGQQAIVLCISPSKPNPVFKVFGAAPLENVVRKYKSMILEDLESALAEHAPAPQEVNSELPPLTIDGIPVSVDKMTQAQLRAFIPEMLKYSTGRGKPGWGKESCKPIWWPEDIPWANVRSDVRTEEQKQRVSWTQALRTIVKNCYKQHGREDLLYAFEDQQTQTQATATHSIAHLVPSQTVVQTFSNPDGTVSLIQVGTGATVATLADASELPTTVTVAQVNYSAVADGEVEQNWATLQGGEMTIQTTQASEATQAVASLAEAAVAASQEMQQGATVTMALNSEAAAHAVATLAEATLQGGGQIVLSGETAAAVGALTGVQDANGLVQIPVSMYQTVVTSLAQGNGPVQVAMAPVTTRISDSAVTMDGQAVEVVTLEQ
Summary of the method: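 Multiplexed cis-reporter assay, HepG2 cells, 24 h treatment. Total RNA → oligo(dT) RT → PCR with reporter-specific primers → 6-FAM primer extension → HpaI cut → CE. Bidirectional fit vs DMSO.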

[11] = biological target: Estrogen receptor (Homo sapiens) (UniProt P03372); assay: ATG_ERa_TRANS: Attagene TRANS-FACTORIAL HepG2 Assay for human Estrogen Receptor alpha (ERa) (AID 2282970); conditions: HepG2 Attagene TRANS ERa GAL4 reporter, mRNA
Chain of Estrogen receptor (Homo sapiens) (P03372 whole entry, looked up, the tested form may be a part): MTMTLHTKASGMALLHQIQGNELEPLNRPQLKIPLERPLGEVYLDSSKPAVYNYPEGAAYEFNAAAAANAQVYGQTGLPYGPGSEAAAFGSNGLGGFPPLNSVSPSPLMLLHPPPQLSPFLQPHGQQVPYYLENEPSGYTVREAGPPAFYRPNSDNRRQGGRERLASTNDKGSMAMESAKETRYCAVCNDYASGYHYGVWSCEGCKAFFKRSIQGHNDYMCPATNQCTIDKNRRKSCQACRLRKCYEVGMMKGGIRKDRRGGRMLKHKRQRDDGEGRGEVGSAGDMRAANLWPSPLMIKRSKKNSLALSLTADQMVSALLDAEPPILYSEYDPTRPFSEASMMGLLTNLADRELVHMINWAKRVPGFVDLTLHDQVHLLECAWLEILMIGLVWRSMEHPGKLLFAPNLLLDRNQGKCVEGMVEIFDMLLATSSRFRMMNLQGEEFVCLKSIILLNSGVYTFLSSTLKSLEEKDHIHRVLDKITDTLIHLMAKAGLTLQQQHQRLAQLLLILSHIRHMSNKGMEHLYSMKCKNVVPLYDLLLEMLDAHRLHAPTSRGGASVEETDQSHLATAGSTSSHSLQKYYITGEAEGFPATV
Summary of the method: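 Liver-derived HepG2 cells expressing chimeric nuclear receptor-Gal4 proteins from transient transfection were exposed for 24 hours. Gain of reporter mRNA signal versus DMSO, read by capillary electrophoresis of FAM-labelled PCR products, was recorded.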

[12] = biological target: X-box-binding protein 1 (Homo sapiens) (UniProt P17861); assay: ATG_Xbp1_CIS: Attagene CIS-FACTORIAL HepG2 Assay for human X-box Binding Protein 1 (XBP1) (AID 2282972; active means hit-call score of the fitted dose curve at least 0.9, where 1 is the maximum; inactive means score below 0.9); conditions: HepG2 XBP1 cis-element reporter, Attagene multiplex; actives raise or lower the signal
Chain of X-box-binding protein 1 (Homo sapiens) (P17861 whole entry, looked up): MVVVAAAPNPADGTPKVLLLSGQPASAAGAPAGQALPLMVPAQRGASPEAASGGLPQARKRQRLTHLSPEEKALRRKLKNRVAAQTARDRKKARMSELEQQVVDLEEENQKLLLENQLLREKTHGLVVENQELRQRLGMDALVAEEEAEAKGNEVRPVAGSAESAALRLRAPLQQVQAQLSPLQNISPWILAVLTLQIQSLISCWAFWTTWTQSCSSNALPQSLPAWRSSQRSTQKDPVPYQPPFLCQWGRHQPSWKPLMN
Summary of the method: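 Changes in reporter transcript abundance, read by RT-PCR and capillary electrophoresis, reflect endogenous transcription factor activity. Transfected HepG2 cells received compound for 24 hours; DMSO defined baseline for bidirectional analysis.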

[13] = biological target: Glucocorticoid receptor (Homo sapiens) (UniProt P04150); assay: ATG_GR_TRANS: Attagene TRANS-FACTORIAL HepG2 Assay for human Glucocorticoid Receptor (GR) (AID 2282978); conditions: HepG2 Attagene TRANS GR reporter, mRNA transcription;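 further: activators score as hits since higher reporter transcript over DMSO is fitted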
Chain of Glucocorticoid receptor (Homo sapiens) (P04150 whole entry, looked up, the tested form may be a part): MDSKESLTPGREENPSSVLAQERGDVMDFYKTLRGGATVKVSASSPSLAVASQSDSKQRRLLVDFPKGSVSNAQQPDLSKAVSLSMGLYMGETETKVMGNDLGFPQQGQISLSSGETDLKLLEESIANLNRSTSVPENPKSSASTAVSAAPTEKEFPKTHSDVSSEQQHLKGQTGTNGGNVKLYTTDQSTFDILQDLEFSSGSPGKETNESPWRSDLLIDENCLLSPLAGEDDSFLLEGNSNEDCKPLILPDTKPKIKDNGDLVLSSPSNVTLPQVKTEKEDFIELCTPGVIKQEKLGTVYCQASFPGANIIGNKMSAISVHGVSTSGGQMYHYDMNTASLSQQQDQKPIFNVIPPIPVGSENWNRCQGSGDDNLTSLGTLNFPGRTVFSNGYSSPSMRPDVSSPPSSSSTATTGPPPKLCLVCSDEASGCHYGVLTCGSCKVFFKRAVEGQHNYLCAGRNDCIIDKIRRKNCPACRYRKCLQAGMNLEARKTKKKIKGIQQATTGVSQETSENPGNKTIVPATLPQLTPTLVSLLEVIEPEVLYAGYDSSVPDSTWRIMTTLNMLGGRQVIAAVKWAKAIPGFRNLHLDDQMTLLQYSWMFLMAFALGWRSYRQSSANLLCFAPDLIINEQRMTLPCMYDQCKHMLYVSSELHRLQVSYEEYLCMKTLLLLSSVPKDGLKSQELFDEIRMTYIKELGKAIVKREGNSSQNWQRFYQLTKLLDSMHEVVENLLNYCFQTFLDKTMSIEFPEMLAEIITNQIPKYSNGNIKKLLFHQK
Summary of the method: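 Fluorescent capillary-electrophoresis quantitation of reporter mRNA is the readout, taken 24 h after dosing human HepG2 cells carrying transiently transfected GAL4-UAS reporter units activated by chimeric NR-GAL4 fusions; activity scored as induction over DMSO.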

[14] = biological target: Hepatocyte nuclear factor 4-alpha (Homo sapiens) (UniProt P41235); assay: ATG_HNF4a_TRANS: Attagene TRANS-FACTORIAL HepG2 Assay for human Hepatocyte Nuclear Factor 4 alpha (HNF4a) (AID 2282982); conditions: HepG2 HNF4a transactivation reporter, mRNA readout
Chain of Hepatocyte nuclear factor 4-alpha (Homo sapiens) (P41235 whole entry, looked up, the tested form may be a part): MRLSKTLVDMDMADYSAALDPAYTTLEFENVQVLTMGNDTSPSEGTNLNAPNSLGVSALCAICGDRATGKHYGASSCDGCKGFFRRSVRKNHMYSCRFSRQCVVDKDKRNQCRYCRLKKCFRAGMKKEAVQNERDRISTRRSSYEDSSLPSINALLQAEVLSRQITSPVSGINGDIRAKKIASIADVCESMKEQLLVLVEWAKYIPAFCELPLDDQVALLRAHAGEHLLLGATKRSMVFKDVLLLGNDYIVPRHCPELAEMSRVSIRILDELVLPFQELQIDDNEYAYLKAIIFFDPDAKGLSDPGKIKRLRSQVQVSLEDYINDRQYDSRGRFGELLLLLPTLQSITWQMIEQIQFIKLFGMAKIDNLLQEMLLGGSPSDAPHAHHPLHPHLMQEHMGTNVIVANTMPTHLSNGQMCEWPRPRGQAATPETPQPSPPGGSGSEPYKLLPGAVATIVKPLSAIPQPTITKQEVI
Summary of the method: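 Endpoint reflects transcriptional activation of a GAL4-UAS reporter by an HNF4a-GAL4 chimera in transfected HepG2 cells, 24 h post-dosing. Fluorescence from RT-PCR products separated by capillary electrophoresis; DMSO baseline.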

[15] = ATG_M_06_TRANS: Attagene TRANS-FACTORIAL HepG2 Assay for M06 Transcription Factor (Internal Marker) (AID 2282983); conditions: HepG2 Attagene TRANS M06 internal marker reporter
Summary of the method: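 Background control endpoint: reporter mRNA from transiently transfected HepG2 after 24 h dosing, detected by RT-PCR with capillary electrophoresis fluorescence. Analysed for gain versus DMSO.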

[16] = biological target: Steroid hormone receptor ERR1 (Homo sapiens) (UniProt P11474); assay: ATG_ERRa_TRANS: Attagene TRANS-FACTORIAL HepG2 Assay for human Estrogen-Related Receptor alpha (ERRa) (AID 2282971); conditions: HepG2 Attagene TRANS reporter, ERRa transactivation
Chain of Steroid hormone receptor ERR1 (Homo sapiens) (P11474 whole entry, looked up, the tested form may be a part): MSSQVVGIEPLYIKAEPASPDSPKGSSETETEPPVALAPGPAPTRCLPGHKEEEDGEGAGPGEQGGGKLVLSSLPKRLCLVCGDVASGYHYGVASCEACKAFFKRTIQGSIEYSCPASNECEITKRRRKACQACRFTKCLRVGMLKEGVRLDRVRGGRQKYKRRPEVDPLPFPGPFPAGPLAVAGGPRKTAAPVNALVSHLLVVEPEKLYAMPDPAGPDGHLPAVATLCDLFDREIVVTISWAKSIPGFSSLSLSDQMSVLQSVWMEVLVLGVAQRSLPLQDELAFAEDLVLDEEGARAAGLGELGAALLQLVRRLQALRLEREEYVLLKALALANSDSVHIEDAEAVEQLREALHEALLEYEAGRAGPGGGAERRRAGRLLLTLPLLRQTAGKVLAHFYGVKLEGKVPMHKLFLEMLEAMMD
Summary of the method: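 Reporter transcript induction was quantified by RT-PCR and capillary electrophoresis of FAM-labelled, HpaI-cut products after 24 h treatment of HepG2 cells carrying transiently transfected GAL4-UAS reporter units and an exogenous ERRa-Gal4 fusion; activity scored as increase over DMSO.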

[17] = ATG_GAL4_TRANS: Attagene TRANS-FACTORIAL HepG2 Assay for GAL4 (Internal Marker) (AID 2282976); conditions: HepG2 Attagene TRANS GAL4 internal marker reporter
Summary of the method: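 First, HepG2 cells were transfected with reporter units under GAL4-UAS control. Next, they were treated with chemical for 24 h. Finally, RNA was reverse-transcribed, PCR-amplified, FAM-labelled and resolved by capillary electrophoresis, with induction scored against DMSO.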

[18] = biological target: Estrogen-related receptor gamma (Homo sapiens) (UniProt P62508); assay: ATG_ERRg_TRANS: Attagene TRANS-FACTORIAL HepG2 Assay for human Estrogen-Related Receptor gamma (ERRg) (AID 2282977); conditions: HepG2 Attagene TRANS reporter, ERRg transactivation;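 further: hits increase reporter signal over DMSO so potencies reflect activators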
Summary of the method: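 Exogenous NR-Gal4 chimera activity measured as reporter transcript induction after 24 h in transiently transfected HepG2 cells. RNA reverse-transcribed, PCR-amplified, 6-FAM-labelled and resolved by capillary electrophoresis; increase over DMSO baseline.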

[19] = biological target: Bile acid receptor (Homo sapiens) (UniProt Q96RI1); assay: ATG_FXR_TRANS: Attagene TRANS-FACTORIAL HepG2 Assay for Farnesoid X Receptor (FXR) (AID 2282979); conditions: HepG2 Attagene TRANS FXR-GAL4 reporter transcription;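 further: hits raise reporter mRNA above DMSO so AC50 marks FXR activation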
Summary of the method: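 Transient transfection of HepG2 with multiplexed GAL4-UAS reporter units; exogenous FXR-GAL4 chimera. Dose 24 h → TriZol RNA → oligo(dT) RT → PCR, 6-FAM primer extension, HpaI cut → CE. Gain vs DMSO.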

## CC(C)=CCCC(C)=CCCC(C)=CCO
[1]
  outcome: inactive
[2]
  outcome: inactive
[3]
  outcome: inactive
[4]
  outcome: inactive
[5]
  outcome: inactive
[6]
  outcome: inactive
[7]
  outcome: inactive
[8]
  outcome: inactive
[9]
  outcome: inactive
[10]
  outcome: inactive

## O=C(O)CCCCCCCCCCC(=O)O
[1]
  outcome: inactive
[2]
  outcome: inactive
[11]
  outcome: inactive
[12]
  outcome: inactive
[4]
  outcome: inactive
[13]
  outcome: inactive
[5]
  outcome: inactive
[6]
  outcome: inactive
[14]
  outcome: inactive
[15]
  outcome: inactive
[8]
  outcome: inactive
[9]
  outcome: inactive
[10]
  outcome: inactive

## CC1CCC(C(C)CS)CC1S (configuration not stated)
[1]
  outcome: inactive
[2]
  outcome: inactive
[16]
  outcome: inactive
[12]
  outcome: inactive
[4]
  outcome: inactive
[17]
  outcome: inactive
[5]
  outcome: inactive
[6]
  outcome: inactive
[15]
  outcome: inactive
[7]
  outcome: inactive
[9]
  AC50: 50.5 µM (active)
[10]
  outcome: inactive

## CC(C=O)Cc1ccc(C(C)C)cc1 (configuration not stated)
[1]
  outcome: inactive
[2]
  outcome: inactive
[12]
  outcome: inactive
[17]
  outcome: inactive
[13]
  outcome: inactive
[14]
  outcome: inactive
[15]
  outcome: inactive
[7]
  outcome: inactive
[8]
  outcome: inactive
[9]
  outcome: inactive
[10]
  outcome: inactive

## Nc1cc([N+](=O)[O-])ccc1O
[1]
  outcome: inactive
[2]
  outcome: inactive
[3]
  outcome: inactive
[16]
  outcome: inactive
[12]
  outcome: inactive
[4]
  outcome: inactive
[17]
  outcome: inactive
[18]
  outcome: inactive
[13]
  outcome: inactive
[14]
  outcome: inactive
[15]
  outcome: inactive
[7]
  outcome: inactive
[8]
  outcome: inactive
[9]
  outcome: inactive

## O=C1O[C@@H]2[C@@H](O)[C@H](O)O[C@@H]2[C@H]1O
[1]
  outcome: inactive
[2]
  outcome: inactive
[3]
  outcome: inactive
[11]
  outcome: inactive
[16]
  outcome: inactive
[12]
  outcome: inactive
[6]
  outcome: inactive
[14]
  outcome: inactive
[15]
  outcome: inactive
[10]
  outcome: inactive

## Cc1cc(C2(c3cc(C)c(O)cc3C)OS(=O)(=O)c3ccccc32)c(C)cc1O
[1]
  outcome: inactive
[3]
  outcome: inactive
[11]
  AC50: 4.2 µM (active)
[12]
  outcome: inactive
[4]
  outcome: inactive
[17]
  outcome: inactive
[13]
  outcome: inactive
[14]
  outcome: inactive
[15]
  outcome: inactive
[9]
  outcome: inactive
[10]
  outcome: inactive

## CC1=CCC(O)(C(C)C)CC1 (configuration not stated)
[1]
  outcome: inactive
[2]
  outcome: inactive
[3]
  outcome: inactive
[11]
  outcome: inactive
[12]
  outcome: inactive
[4]
  outcome: inactive
[17]
  outcome: inactive
[13]
  outcome: inactive
[5]
  outcome: inactive
[6]
  outcome: inactive
[14]
  outcome: inactive
[15]
  outcome: inactive
[7]
  outcome: inactive
[9]
  outcome: inactive
[10]
  outcome: inactive

## CC(=O)OCC=Cc1ccccc1
[1]
  outcome: inactive
[2]
  outcome: inactive
[3]
  outcome: inactive
[16]
  outcome: inactive
[12]
  outcome: inactive
[4]
  outcome: inactive
[17]
  outcome: inactive
[18]
  outcome: inactive
[19]
  outcome: inactive
[7]
  outcome: inactive
[8]
  outcome: inactive
[9]
  outcome: inactive
[10]
  outcome: inactive

## C=CCOc1nc(OCC=C)nc(OCC=C)n1
[1]
  outcome: inactive
[2]
  outcome: inactive
[12]
  outcome: inactive
[4]
  outcome: inactive
[13]
  outcome: inactive
[5]
  outcome: inactive
[6]
  outcome: inactive
[15]
  outcome: inactive
[7]
  outcome: inactive
[9]
  outcome: inactive
[10]
  outcome: inactive

## CCCCCCOC(=O)CC
[1]
  outcome: inactive
[2]
  outcome: inactive
[11]
  outcome: inactive
[16]
  outcome: inactive
[12]
  outcome: inactive
[4]
  outcome: inactive
[5]
  outcome: inactive
[6]
  outcome: inactive
[7]
  outcome: inactive
[8]
  outcome: inactive
[9]
  outcome: inactive
[10]
  outcome: inactive
